Compounds with a hit are over-represented: about 2.6% of the library has one in this group of screens.
aDG glyco act: alpha-DG glycosylation activation; Pro5-aDG cells, alpha-DG glycosylation AlphaScreen (IIH6); 0% Pro5, 100% B10-LARGE cell signal; activation, % at 10 µM; 0.22% of 360,000 active;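 active = activation of at least 8% versus controls, or a plate z-score of at least 8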;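 also: Pro5 are CHO cells carrying HIG-tagged alpha-DG that lacks glycosylation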
LGR2 antag: inhibitors of bursicon-induced Drosophila LGR2 receptor cAMP signaling; 0.35% of 380,000 active; AID 720647; HEK293 LGR2, CRE-luciferase, bursicon-stimulated, 4 h; inhibition, % at 9.99 µM;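 active = drop in luminescence signal, shown as inhibition above about 50% in the replicate tests, limit read from the data, passing the limit was not always enough; inconclusive = probably only some replicates passing the limit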;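 also: agonist challenge used bursicon conditioned medium at about half maximal strength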
TWEAK Fn14 block: blocks TWEAK-Fn14 interaction in a reporter cell assay | TWEAK-stimulated Fn14 reporter cells, luciferase luminescence, 8 h | inhibition, % at 10 µM | 2% of 360,000 active | AID 1159606; in the data active = inhibition above about 50%
EBV LMP1 NFkB: Epstein-Barr LMP1 NF-kappaB reporter inhibition; LMP1-induced NF-kappaB luciferase reporter cells, luminescence; inhibition, % at 12.5 µM; 0.69% of 350,000 active; AID 504558; in the data active = inhibition above about 41%; inconclusive = no clear call, values can overlap the other calls;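 also: 0% = neutral control wells and 100% = reference inhibitor control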
HSP90 refold inh: HSP90 refolding inhibition in rabbit reticulocyte lysate. luciferase refolding luminescence, 3 h. inhibition, % at 5.6 µM. 0.91% of 290,000 active. AID 1789;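 active = inhibition above the screen-wide mean plus 3 SD, computed separately per campaign, cut at about 16% in these data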;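 also: 0% = DMSO wells and 100% = 60 µM geldanamycin wells; inhibitors lower the luminescence because luciferase stays unfolded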
TROY NFkB inh: blocks TROY-dependent signaling in reporter cells; Q293 LMP1-TROYcd NF-kB luciferase reporter, 4 h; inhibition, % at 10 µM; 0.98% of 360,000 active; AID 1347056;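 active = compounds whose plate-normalised and pattern-corrected inhibition of the luciferase reporter signal at the single screening dose is 50% or more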
HSP90 inh confirm: HSP90 inhibition, confirmation assay | shares compounds with HSP90 refold inh | rabbit reticulocyte lysate, luciferase refolding luminescence, 3 h | inhibition, % at 5.9 µM | 64% of 2,300 active | AID 1846; in the data active = inhibition above about 18%;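 also: 0% = vehicle wells and 100% = reference inhibitor wells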
luciferase ctr: firefly luciferase inhibition, HSP90 counter-screen. shares compounds with HSP90 refold inh. purified native firefly luciferase, luminescence. inhibition, % at 5.9 µM. 48% of 2,300 active. AID 1847;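 active = inhibition above the mean inhibition of all tested sample wells plus 3 SD, cut at about 10% in these data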;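 also: 0% = DMSO with luciferase and 100% = wells lacking luciferase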
Target sequence (P08659 whole entry, looked up): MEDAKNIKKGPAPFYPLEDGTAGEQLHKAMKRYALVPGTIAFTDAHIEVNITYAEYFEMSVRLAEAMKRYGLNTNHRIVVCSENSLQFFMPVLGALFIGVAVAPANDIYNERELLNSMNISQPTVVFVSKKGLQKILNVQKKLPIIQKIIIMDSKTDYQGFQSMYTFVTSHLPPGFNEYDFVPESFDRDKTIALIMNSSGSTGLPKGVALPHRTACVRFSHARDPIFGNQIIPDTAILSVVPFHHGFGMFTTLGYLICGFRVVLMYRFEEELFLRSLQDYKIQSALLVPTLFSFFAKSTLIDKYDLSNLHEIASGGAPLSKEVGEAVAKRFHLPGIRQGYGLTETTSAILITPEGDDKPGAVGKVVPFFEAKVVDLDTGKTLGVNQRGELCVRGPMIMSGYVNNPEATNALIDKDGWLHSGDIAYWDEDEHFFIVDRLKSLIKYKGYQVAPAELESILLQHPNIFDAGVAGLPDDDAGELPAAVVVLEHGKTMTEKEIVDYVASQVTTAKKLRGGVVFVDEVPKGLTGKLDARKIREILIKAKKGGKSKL
An asterisk follows results filed as active; u = inconclusive; x = no result given.

SMILES	aDG glyco act	LGR2 antag	TWEAK Fn14 block	EBV LMP1 NFkB	HSP90 refold inh	TROY NFkB inh	HSP90 inh confirm	luciferase ctr
Cc1cc(=O)[nH]c(N/N=C/c2ccccn2)n1	1	28	-4	16	3	-7	x	x
CCc1ccc(S(=O)(=O)/N=C2\C=C(Nc3ccc(O)cc3)C(=O)c3ccccc32)cc1	-1	x	94*	90*	31*	74*	72*	-8
CCN1CCN(/C=N/c2nc3c(s2)CCCC3)CC1	0	80*	96*	55*	65*	86*	72*	42*
CC1(C)CCc2cc(-c3ccnc(=S)[nH]3)ccc2O1	0	x	62*	-25	18*	50	9	-17
COc1ccc(OC)c(Nc2nc(-c3sc(NC(=O)c4ccccc4)nc3C)cs2)c1	x	x	x	x	27*	x	19*	-5
CC1Cc2cc(/C(O)=C3/C(=O)C(=O)N(CCN4CCOCC4)C3c3cccc(O)c3)ccc2O1 (configuration not stated)	0	x	9	-2	18*	-18	18*	8
O=C(C[C@H]1CC[C@H]2[C@@H](COC[C@@H](O)CN2S(=O)(=O)c2cccc(Cl)c2)O1)Nc1ccc(-c2ccccc2)cc1	x	3	x	x	x	x	x	x
Cc1cc(C)n(C(=O)c2c([N+](=O)[O-])cnn2C)n1	0	x	12	0	72*	11	-4	-10
N#Cc1cc2cc3c(cc2nc1SCC(=O)N1CCOCC1)OCCO3	0	22	97*	37	21*	76*	17*	-3
Cc1cccc(C(=O)N2CCN(c3ccc(C(F)(F)F)cn3)CC2)c1C	1	x	-4	45*	38*	9	2	-5
CC(=O)Oc1ccc(N(C(C)=O)S(=O)(=O)c2ccccc2)c2ccccc12	6	13	-7	0	x	7	x	x
O=C(O)c1cccc(OCc2ccccc2Cl)c1	0	x	11	3	28*	-27	53*	27*
CN1C(=O)c2cc(NC(=O)C3CCCC3)ccc2OC[C@H]2O[C@@H](CC(=O)NCC3CC3)CC[C@@H]21	x	-12	x	x	x	x	x	x
Cc1nc(NC(=O)c2ccccc2)sc1-c1csc(Nc2ccc(Cl)cc2Cl)n1	x	x	x	x	45*	x	35*	-13
C=CCn1c(C)cc(C(=O)COC(=O)[C@@H](NC(=O)c2ccccc2Cl)C(C)C)c1C	0	u	54*	17	27*	42	54*	43*
Cc1ccc(C2/C(=C(/O)c3cnn(-c4ccccc4)c3C)C(=O)C(=O)N2CCN2CCOCC2)o1 (configuration not stated)	0	x	18	-6	21*	-11	16	5
c1csc(-c2ccc(N3CCOCC3)nn2)c1	0	18	-13	13	28*	25	34*	17*
C[C@H]1CN([C@@H](C)CO)C(=O)c2cc(NC(=O)Nc3ccc(F)cc3)ccc2O[C@@H]1CN(C)C(=O)Nc1ccccc1	x	-6	x	x	x	x	x	x
Clc1cccc(Cl)c1C1Nc2cccc3cccc(c23)N1	0	-5	0	4	5	25	x	x
CC(=O)N(C)c1ccc(N=NC2C(=O)N(C(N)=S)N=C2C)cc1 (configuration not stated)	0	29	40	-15	18*	14	18*	-7
C/C(=N\Nc1nncc2ccccc12)c1ccc(OCC(=O)N(C)C)cc1	0	-61	-22	-13	3	-32	x	x
CCOc1ccc(/C=C2\CCc3ccccc3C2=O)cc1	0	u	90*	35	35*	70*	44*	73*
CCCCn1c(NC(=O)c2ccc(Br)o2)c(S(=O)(=O)c2ccccc2)c2nc3ccccc3nc21	0	x	74*	7	34*	71*	3	-6
Cc1noc(C)c1NC(=O)N[C@H]1CC[C@H](CCNC(=O)C2CCOCC2)O[C@@H]1CO	x	10	x	x	x	x	x	x
CCOC(=O)c1sc(NC(=O)c2ccc(OC)cc2)nc1C	1	-21	-10	-10	18*	-35	28*	-6
SMILES	aDG glyco act	LGR2 antag	TWEAK Fn14 block	EBV LMP1 NFkB	HSP90 refold inh	TROY NFkB inh	HSP90 inh confirm	luciferase ctr
COc1ccc(C(=O)Nc2ccccc2C(=O)N/N=C/c2ccncc2)cc1OC	0	u	9	32	29*	-17	61*	19*
Cc1cc(C)c2c(N)c(C(=O)Nc3nccs3)sc2n1	0	x	66*	3	30*	-11	62*	51*
Cc1ccccc1C(=O)O/N=C(\N)c1ccccc1	0	-102	42	5	24*	-67	49*	77*
Cc1cc(C)cc(Nc2nc3ccccc3c(=O)[nH]2)c1	0	-24	-3	-3	1	-29	x	x
O=C(Nc1cccc(O)c1)c1cc(-c2ccc3c(c2)OCO3)on1	0	u	95*	0	68*	64*	92*	85*
COc1ccc(-c2c(-c3ccc(O)cc3O)n[nH]c2C(F)(F)F)cc1	0	-5	39	-10	0	19	x	x
CO[C@H]1CN(C)C(=O)c2ccc(NC(=O)C3CCCC3)cc2OC[C@@H](C)N(C(=O)CC2CC2)C[C@@H]1C	x	17	x	x	x	x	x	x
O=C(NCCc1nnc2ccc(NCc3ccc(Cl)cc3)nn12)c1ccccc1	0	1	-11	6	20*	-4	1	-2
O=C(Nc1ccc2c(c1)OCCO2)c1cc2ccccc2o1	2	u	31	1	24*	2	39*	26*
CCc1cc(C(=O)c2ccccc2)c(N)s1	0	-33	-1	-4	21*	5	-3	-10
COCC(=O)Nc1ccc2c(c1)OC[C@@H](C)N(Cc1ccncc1)C[C@@H](C)[C@@H](OC)CN(C)C2=O	x	-10	x	x	x	x	x	x
CCN(CC)c1ccc2cc(NC(=O)CCC(=O)O)c(=O)oc2c1	0	19	91*	38	33*	69*	36*	-31
Cc1ccc(S(=O)(=O)N2CCCCC2)cc1NC(=O)CCc1nc2ccccc2c(=O)[nH]1	4	2	-12	1	x	12	x	x
O=C(COC(=O)c1cccc(N2C(=O)C3CC=CCC3C2=O)c1)c1ccccc1 (configuration not stated)	0	-16	-6	5	-3	-31	x	x
Cc1ccc(-c2nc3ccccc3c(=O)o2)cc1	0	-15	4	-9	-3	-73	x	x
Cc1cnc(NC(=O)COc2ccccc2Cl)s1	0	91*	96*	66*	58*	59*	79*	78*
CC(=O)c1cccc(Nc2nc(-c3sc(C)nc3C)cs2)c1	0	x	31	3	-2	21	x	x
Cc1cc(C)cc(OCc2ccc(C(=O)O)o2)c1	0	x	-2	7	4	-14	x	x
COc1cccc(/C=N/NC(=O)c2[nH]c(C)c(C(=O)N/N=C/c3cccc(OC)c3O)c2C)c1O	0	x	-32	33	32*	-12	-10	-19
